The source of these data is PubChem BioAssay AID624202 (National Center for Advancing Translational Sciences (NCATS), 2012).

The structures appear in SMILES notation. Hit rate of the full screen: of about 380,000 compounds, about 4,000 (1.1%) were called active. A call without a number means that no potency is given here. Another 3% or so got no clear call; they are omitted. This is one part of a sample in which actives are shown more often than they occur. The call rests on the fitted dose curve; in most records, active means well fitted activation curve with a large enough effect; inconclusive means small, poorly fitted or top-dose-only effect; inactive means no such curve, though single readings can be large or run the other way.
Potency means the concentration at half of the fitted maximal effect.

This assay in a line: qHTS Assay to Identify Small Molecule Activators of BRCA1 Expression. Further: nearly all actives have a fitted effect of over 80% in size. The note with it: MCF7-BRCA1-FFLuc reporter, luminescence, 48 h; series mostly up to 46.1 µM. In outline: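 Activators of BRCA1 expression were detected as increased firefly luciferase luminescence in engineered MCF7 cells after 48 h compound incubation. Signals were scaled to genistein 10 microM as full activation.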
As to `COc1cc(OC)cc(-c2nc3nc(C)c(CCC(=O)Nc4ccc(C)cc4)c(C)n3n2)c1`, the Potency result is “inactive”. As to `Cc1cc(C(=O)Nc2nnc(C3CC3)s2)c(C)s1`, the Potency was 3.55 µM (active).

For the compound `O=C(Nc1ccc(Cl)cn1)c1cnn2cccnc12`, the Potency is 6.31 µM (active).

Consider `CC(C)N(Cc1nnc(-c2ccc(Cl)cc2)o1)C(=O)C1=COCCO1`, for which the Potency entry was “inactive”. Turning to `Cc1cc(C)cc(-n2c(SCC(=O)NCC3CCCO3)nc3c([nH]c4ccccc43)c2=O)c1` (centres undefined), the Potency entry was “inactive”. With `Cc1ccc(S(=O)(=O)n2nc(C)c(S(=O)(=O)N3CCCCCC3)c2C)cc1`, the Potency entry is “inactive”. For `Cc1scc(C(=O)NNC(=S)NCC(C)C)c1C` the value was “inactive”; for `Cn1c(SCC(=O)c2ccc(F)cc2)nnc1-c1ccccn1`, “inactive”; for `Cc1cc(C)c(NC(=O)CCc2c(C)nc3c(c(C)nn3C(C)(C)C)c2C)c(C)c1`, “inactive”. For `CCOCCc1nn2c(=O)cc(COC(=O)CNC(=O)c3ccc(C(C)(C)C)cc3)nc2s1`, the Potency entry was “inactive”. Take `COc1ccc(-c2cc(C(F)(F)F)nc(SCC(=O)N(C)Cc3ccccc3)n2)cc1OC`: the Potency entry is “inactive”.

Consider `Cc1ccc(N2CCN(C(=O)CCc3c(C)nc4c(c3C)c(=O)n(C)c(=O)n4C)CC2)c(C)c1`, for which the Potency entry was “inactive”.

In the case of `CCOc1ccc(CCNC(=O)c2csc3c2CCCCC3)cc1`, the Potency entry is “inactive”. For `CN(C(=O)CSc1nc2ccc(NC(=O)COc3ccccc3)cc2s1)c1ccccc1`, the Potency result was “inactive”. For `COc1ccc2nc(SCC(=O)Nc3c(C)cc(C)cc3C)[nH]c2c1` the value was “inactive”; for `O=C(Nc1cccc(F)c1)NC1CCCCCCC1`, 3.55 µM (active); for `CC(C)CC(CC(C)C)=NNC(=O)c1ccc(CSc2nncn2C)cc1`, “inactive”. For `COc1ccccc1N1CCN(C(=O)C2CCN(S(=O)(=O)c3c(C)noc3/C=C/c3ccc(C)cc3)CC2)CC1` the value was “inactive”.

`Cc1cccc(N2CCN(C(=O)c3oc(=O)c4ccccc4c3-c3ccccc3)CC2)c1C`: the Potency entry is “inactive”. For `CN1CCN(/[N+]([O-])=N/Oc2ccc([N+](=O)[O-])cc2[N+](=O)[O-])CC1` the value was “inactive”; for `COc1cc(OC)c(C(=O)Nc2ccc(N(C)C)cc2)cc1OC`, 8.91 µM (active); for `CCCN(CCC)c1ccc(C(O)c2nnc(-c3ccccc3)o2)cc1` (centres undefined), “inactive”. In the case of `Cc1cc(C)cc(NC(=O)NC2CCCCCCC2)c1` it was “inactive”; in that of `Cc1ccccc1CN1CCC(CNC(=O)c2c(C)oc3ncnc(N4CCCCC4)c23)CC1`, “inactive”; in that of `COC(=O)c1ccccc1NC(=O)c1cnn(-c2ccc(F)cc2)c1-n1cccc1`, “inactive”. In the case of `O=C(NCCC1=CCCCC1)c1ccc(-n2cncn2)cc1` it was 3.16 µM (active); in that of `CCCc1ccc(OCc2ccc(C(=O)N/N=C/c3cccc([N+](=O)[O-])c3)o2)c(OC)c1`, “inactive”; in that of `COc1ccc2c(c1)c(N1CCCC1=O)c(C(=O)Nc1ccc(OC)c(Cl)c1)n2C`, “inactive”.

As for `CN(CC(=O)Nc1cccc(C(F)(F)F)c1)S(=O)(=O)c1cccs1`, the Potency result is “inactive”. For the compound `COc1ccc2c(c1)O/C(=C\c1ccccc1O)C2=O`, the Potency was 12.6 µM (active). In the case of `COc1cc(C)ccc1OCCSc1nc2ccc(NC(=O)c3ccc(C)cc3)cc2s1` it was “inactive”; in that of `O=C(CSc1n[nH]c(-c2cccs2)n1)N1CCCCC1`, “inactive”. In the case of `CN(CCOc1ccccc1)C(=O)c1cc(COc2c(F)cccc2F)on1` it was “inactive”.

As for `CC1CCN(c2ccc(C(=O)Nc3nnc(C4CC4)s3)cc2[N+](=O)[O-])CC1`, the Potency result was “inactive”. Turning to `CCC(=O)N1CCc2cc(Br)cc(S(=O)(=O)NCc3ccc(Cl)cc3)c21`, the Potency result is “inactive”. Regarding `NC(=O)Nc1ccc(/C=C/c2ccnc3ccccc23)cc1`, the Potency entry is “inactive”.

Turning to `CCS(=O)(=O)n1nc(-c2ccc(OC)cc2)nc1SC`, the Potency entry was “inactive”. In the case of `COc1ccccc1CCNC(=O)c1cccn1-c1nnc(N2CCCCC2)s1` it was “inactive”; in that of `S=c1[nH]c(=S)c2n[nH]nc2[nH]1`, “inactive”.
